High-throughput results deposited in PubChem BioAssay by National Center for Advancing Translational Sciences (NCATS).
An excerpt weighted towards active compounds, which were near 2.5% of everything screened.
Lassa entry inh: blocks Lassa virus binding to or entry into cells | Lassa virus pseudotype entry inhibition, cell reporter | Potency, µM (series often up to 37.9 µM), usual class: inhibitors | 300,000 compounds, 1.2% hits; calls by dose curve; tested in HEK293 cells; further: nearly all actives have a fitted effect of over 50% in size
VACV Venus inh: inhibitors of vaccinia virus (Venus reporter); 330,000 compounds, 0.46% hits; Vaccinia virus Venus reporter expression, fluorescence; Potency, µM (top dose mostly 36.5 µM), most hits filed as inhibitors; AID 720580; calls by dose curve; tested in A549 cells; further: nearly all actives have a fitted effect of over 30% in size
VACV mCherry inh: vaccinia inhibition (mCherry reporter); Vaccinia virus mCherry reporter infection, fluorescence; Potency, µM (doses to about 36.5 µM), most hits filed as inhibitors; 310,000 compounds, 0.63% hits; calls by dose curve; tested in A549 cells; further: nearly all actives have a fitted effect of over 35% in size
Marburg entry inh: inhibitors of Marburg virus binding or cell entry | Potency, µM (titrated, usually from 37.8 µM), actives largely listed as inhibitors | 300,000 compounds, 1.8% hits | Marburg virus pseudotyped entry inhibition, cell reporter; calls by dose curve; tested in HEK293 cells
Each line names hits and unclear results; the compound was inactive in the other large screens; ! = repeats disagree.

CCOC(=O)c1ccc(Nc2nc(=O)c3cccnc3s2)cc1	VACV mCherry inh 10µM, Marburg entry inh 2.1µM
CC(=O)c1ccccc1-c1ccc2c(c1)CC(CNC(=O)C[C@@H]1C[C@@H](C)NC(=S)N1)O2 (stereo partly drawn)	none (no result: Lassa entry inh, Marburg entry inh)
COc1cc(/C=C/c2ccnc3ccccc23)ccc1N(C)C	none (no result: Lassa entry inh, Marburg entry inh)
CC(C)Cn1c(SC(C)C(=O)Nc2ccc3c(c2)OCCO3)nc2ccccc2c1=O (stereo not drawn)	Lassa entry inh 12µM, Marburg entry inh inconclusive
COc1ccc(C(=O)NC(=S)NNC(=O)[C@H]2C[C@@H]2c2ccccc2)cc1OC	Lassa entry inh inconclusive, Marburg entry inh inconclusive
O=C(C1CCC1)N1CCc2cc(S(=O)(=O)Nc3ccc4c(c3)OCCO4)ccc21	VACV Venus inh inconclusive
COc1ccc(Nc2oc(COc3cccc(C)c3)nc2C#N)cc1	Lassa entry inh 11µM, Marburg entry inh inconclusive
CCC1C(=O)OC[C@@H]1Cc1cncn1C (stereo partly drawn)	none (no result: Lassa entry inh, VACV Venus inh, VACV mCherry inh)
CC(=O)Oc1ccccc1/C=C/c1nc2ccccc2c(=O)o1	Lassa entry inh 2µM, Marburg entry inh inconclusive
COc1ccc2nc(NN=C(C)c3ccccn3)cc(C)c2c1	Lassa entry inh inconclusive, VACV Venus inh inconclusive, VACV mCherry inh 1µM, Marburg entry inh inconclusive
CC(=O)OC[C@H]1O[C@H](c2ccc(C(C)=O)cc2)C=C[C@H]1OC(C)=O	none (no result: Lassa entry inh, VACV Venus inh, VACV mCherry inh)
CCOc1ccc(CCN2C(=S)N([C@@H](CC(C)C)CN3CCCC3CN3C(=S)NC[C@@H]3Cc3ccc(O)cc3)C[C@@H]2Cc2ccc(O)cc2)cc1 (stereo partly drawn)	VACV Venus inh 10µM, VACV mCherry inh inconclusive (no result: Lassa entry inh, Marburg entry inh)
CN(C)CCCNc1nc(-c2ccccc2)nc2ccccc12	Marburg entry inh 13µM
Cc1csc(NC(=O)C2COc3ccccc3O2)n1 (stereo not drawn)	Lassa entry inh inconclusive, Marburg entry inh 4.47µM (no result: VACV mCherry inh)
O=C(NNC(=O)C1CC1c1ccccc1)Nc1ccccc1 (stereo not drawn)	none
CCNc1nc(CN2CCCCC2)nc2scc(-c3ccccc3)c12	Lassa entry inh inconclusive, Marburg entry inh 4.47µM
CN(C)S(=O)(=O)c1cccc(NC(=O)c2ccc(COc3ccccc3)cc2)c1	Lassa entry inh inconclusive, Marburg entry inh 8.91µM
CC(C)N1C(=O)/C(=C/C=C/c2ccco2)C(=O)N(Cc2ccco2)C1=O	Lassa entry inh inconclusive, Marburg entry inh 4µM
Cc1ccc(CNc2ncnc3sc(C(=O)N4CCC[C@H]4C(N)=O)c(C)c23)o1	none (no result: Lassa entry inh, Marburg entry inh)
Cc1nc(NCC2CC2)c2nnn(Cc3ccccc3)c2n1	Marburg entry inh inconclusive
COc1ccccc1Nc1nn2c(=O)c3ccc(C(=O)NCCC4=CCCCC4)cc3nc2s1	Lassa entry inh inconclusive, VACV Venus inh 7.9µM, VACV mCherry inh 8.9µM (no result: Marburg entry inh)
CN(C1CCCCC1)S(=O)(=O)c1ccc2c(c1)CCC(=O)N2	none
CCc1nc2ccc(C(=O)N3CCN(c4ccccc4)CC3)cc2nc1CC	none
O=C(NC1CCCCC1)C(c1ccccc1)N(Cc1ccc2c(c1)OCO2)C(=O)c1cnsn1 (stereo not drawn)	Lassa entry inh inconclusive, Marburg entry inh 11.2µM
Cc1cc(N2CCN(C)CC2)nc2ccc(NC(=O)c3ccc(C(C)(C)C)cc3)cc12	VACV Venus inh 14µM, VACV mCherry inh inconclusive, Marburg entry inh inconclusive
CC(=O)c1cccc(NC(=O)COc2ccccc2C(=O)Nc2ccccc2)c1	none (no result: Lassa entry inh, Marburg entry inh)
COc1cc(Br)c(CC(=O)NO)cc1OC	none (no result: Lassa entry inh, Marburg entry inh)
COc1ccc(NC(=O)c2cc3ccccc3cc2O)cc1	Marburg entry inh 1.1µM
O=C(COc1ccccc1C(=O)Nc1cccnc1)Nc1ccc(Br)cc1	none (no result: Lassa entry inh, Marburg entry inh)
Cc1ccc(C(C)CCN2CCOc3ccc(CN4CCOCC4)cc3C2)o1 (stereo not drawn)	none (no result: Lassa entry inh, Marburg entry inh)
O=C(N/N=C/c1cc([N+](=O)[O-])ccc1O)c1ccc2c(c1)OCCO2	Lassa entry inh inconclusive, Marburg entry inh inconclusive
CCC/C(O)=C1\C(=O)CC(C)(C)CC1=Nc1ccc(OC)cc1OC	VACV Venus inh inconclusive, Marburg entry inh 2µM (no result: VACV mCherry inh)
CCOC(=O)c1c(C)nc2sc(C(=O)Nc3ccccc3)c(N)c2c1-c1ccc(OC)cc1	Lassa entry inh 8.9µM, VACV Venus inh inconclusive, Marburg entry inh inconclusive (no result: VACV mCherry inh)
COc1ccc(CNC(=O)CSc2nnc3c(n2)[nH]c2ccccc23)cc1	none
CCCCC(CC)C(=O)Oc1ccc(O)c(C(C)(C)C)c1 (stereo not drawn)	Lassa entry inh 10µM, VACV Venus inh inconclusive, VACV mCherry inh inconclusive, Marburg entry inh inconclusive
COc1ccccc1C1CN(Cc2cccc(OCCO)c2)Cc2ccccc2O1 (stereo not drawn)	none (no result: Lassa entry inh, Marburg entry inh)
COC(=O)[C@@]1(Cc2ccc(OC)cc2)[C@H]2c3cc(C(=O)N(C)C)n(Cc4ccc(OC(F)(F)F)cc4)c3C[C@H]2CN1C(=O)c1ccccc1	Lassa entry inh inconclusive, VACV Venus inh inconclusive, Marburg entry inh 9.2µM
O=C(C[C@@H]1C/C=C/CC[C@H](Cc2ccc(F)cc2)C(=O)OC[C@@H](Cc2ccccc2)NC1=O)N[C@H](CO)Cc1ccccc1	VACV Venus inh 14µM, VACV mCherry inh 10µM (no result: Lassa entry inh, Marburg entry inh)
O=C(C[n+]1cc(-c2ccccc2)n2c1CCCCC2)c1ccc(Cl)cc1	none
CCC1(OC(=O)CN)C(=O)OCc2c1cc1n(c2=O)Cc2cc3ccccc3nc2-1 (stereo not drawn)	Lassa entry inh inconclusive, VACV Venus inh inconclusive, VACV mCherry inh 7.08µM, Marburg entry inh inconclusive
CCOc1cc(/C=C/C(=O)c2ccc(O)cc2)ccc1OCC(=O)N(C)C	Lassa entry inh inconclusive, VACV Venus inh inconclusive, VACV mCherry inh inconclusive
O=C(NCCOc1ccccc1)c1ccccc1Cl	Lassa entry inh inconclusive, Marburg entry inh inconclusive
Cc1ccc(-c2csc3nnc(SCC(=O)Nc4nsc(-c5ccccc5)n4)n23)cc1	none
Cc1ccc(-n2nnc3c(=O)n(Cc4ccccc4C)cnc32)cc1	none (no result: Lassa entry inh, Marburg entry inh)
Cc1ccc2[nH]c(C(=O)N/N=C/c3ccccc3O)c(C)c2c1	VACV Venus inh inconclusive, VACV mCherry inh 3.55µM (no result: Lassa entry inh, Marburg entry inh)
Nc1ccc(O)c(-c2nc3ccccc3s2)c1	Lassa entry inh inconclusive
COc1cc(OC)c2cc(C(=O)N/N=C/c3ccccc3O)[nH]c2c1	VACV Venus inh inconclusive, VACV mCherry inh 1.12µM (no result: Lassa entry inh, Marburg entry inh)
CCc1nc2cc(C(=O)N3CCC[C@H]3CO)cc(NC(=O)c3ccccc3OC)c2n1C	none (no result: Lassa entry inh, Marburg entry inh)
CCC(O)CNC(=O)c1cnn(-c2ncc3c(n2)-c2ccccc2CCC3)c1C1CC1 (stereo not drawn)	none (no result: Lassa entry inh, Marburg entry inh)
Cc1c(C(=O)N(C)C2CCOC2)sc2ncnc(NCc3ccc4c(c3)OCO4)c12 (stereo not drawn)	none (no result: Lassa entry inh, Marburg entry inh)
Cc1cccc(NC(=S)N(CCCN2CCCC2)Cc2cccn2Cc2ccc(Cl)cc2)c1	Lassa entry inh inconclusive, VACV mCherry inh inconclusive, Marburg entry inh 7.08µM
CCN(CC)S(=O)(=O)c1ccc(-c2nnc(SCC(=O)N3c4ccccc4CC3C)o2)cc1 (stereo not drawn)	Lassa entry inh inconclusive, VACV Venus inh inconclusive, VACV mCherry inh 0.63µM
O=C(c1ccc(COc2ccc3c(c2)CCC3)o1)N1CCN(c2ccccc2)CC1	Lassa entry inh inconclusive
CCOC(=O)N(CC)c1ccc(C(O)(C(=O)OCC)C(F)(F)F)cc1 (stereo not drawn)	Lassa entry inh 10µM
COc1ccc(C2(C(=O)NCC3Cc4cccc(-c5nc(C)cnc5C)c4O3)CCCC2)cc1 (stereo not drawn)	none (no result: Lassa entry inh, Marburg entry inh)
CN(C)c1ccc(CN(C(=O)c2ccc(Cl)c([N+](=O)[O-])c2)C2CCS(=O)(=O)C2)cc1 (stereo not drawn)	Lassa entry inh inconclusive, Marburg entry inh 11.2µM
COc1cccc(C2(CC(=O)N3CCCOc4c(cccc4OC)C3)CC(=O)N(C)C2=O)c1 (stereo not drawn)	none (no result: Lassa entry inh, Marburg entry inh)
O=C(Nc1cccc(N2CCC(NCc3cnn(-c4ccccc4)n3)CC2)c1)c1cccnc1	none (no result: Lassa entry inh, Marburg entry inh)
Cc1ccc2nc(N3CCC(C(=O)N4CCC5(CC4)OCCO5)CC3)sc2c1	Marburg entry inh 7.94µM (no result: VACV mCherry inh)
COCC(=O)Nc1cc(C(=O)N2CCSCC2)cc2nc(-c3ccccc3)n(C)c12	none (no result: Lassa entry inh, Marburg entry inh)
